Reference: PubChem BioAssay AID2130 (The Scripps Research Institute Molecular Screening Center, 2009)
Among all 320,000 compounds or so, about 1,700 (0.53%) were called active.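 The calls were made as follows: active = inhibition above the campaign mean of all compounds plus 3 SD (cut at about 26% in these data); inactive = the rest.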 Many of the other results were omitted from the sample, so actives are more common in it than they were.

Target: Protein phosphatase methylesterase 1 (Homo sapiens) (UniProt Q9Y570)
Sequence (Q9Y570 whole entry, looked up): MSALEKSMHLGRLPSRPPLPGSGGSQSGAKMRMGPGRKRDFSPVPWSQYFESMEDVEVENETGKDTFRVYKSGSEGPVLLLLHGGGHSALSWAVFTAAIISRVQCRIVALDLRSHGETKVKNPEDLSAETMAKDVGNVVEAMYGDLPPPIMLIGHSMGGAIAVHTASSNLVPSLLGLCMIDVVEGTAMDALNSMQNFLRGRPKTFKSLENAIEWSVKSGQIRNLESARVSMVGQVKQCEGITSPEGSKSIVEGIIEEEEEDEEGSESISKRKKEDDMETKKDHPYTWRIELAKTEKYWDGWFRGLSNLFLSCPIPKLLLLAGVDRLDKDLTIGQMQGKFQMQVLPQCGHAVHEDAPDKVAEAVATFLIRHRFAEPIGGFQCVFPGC
Assay: human PME-1 methylesterase blockers – biochemical, fluorescence polarization, FP-Rh probe, HTS, primary screen (AID 2130);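 also: competitive labeling of PME-1 active site by serine hydrolase directed probe; 0% = PME-1 with DMSO and 100% = wells lacking PME-1 enzyme; inhibitors block probe labeling so polarization falls and inhibition rises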
Settings: recombinant PME-1, FP-Rh probe fluorescence polarization; at 5.9 µM; stronger effect = higher value

SMILES | inhibition
O=c1c2ccccc2nc(N/N=C/c2ccccc2)n1O | -3.42% (inactive)
O=C(Nc1ccnn1C1CCN(Cc2cccc(OCCO)c2)CC1)C1CCCC1 | 4.32% (inactive)
COc1ccc(Nc2nc(-c3cccnc3)nc3ccccc23)cn1 | 0.55% (inactive)
COc1ccccc1N1CCN(/N=C/c2ccc(O)cc2O)CC1 | 2.94% (inactive)
O=C(NC(=S)Nc1ncccn1)c1ccccc1Br | -6.82% (inactive)
COc1cccc(C2Nc3cccc4cccc(c34)N2)c1 | 14.7% (inactive)
O=C(NCc1cccs1)C1CCN(S(=O)(=O)c2ccc(Cl)cc2)CC1 | 49.3% (active)
CCCCC(=O)Nc1nc(C)c(-c2csc(Nc3ccc(Cl)cc3)n2)s1 | 16.9% (inactive)
O=C(NCc1ccc(Cl)cc1)C1CCN(S(=O)(=O)c2cccs2)CC1 | 11.3% (inactive)
Cc1c(C(=O)N2CCCC2)c(S(=O)(=O)NCC(C)c2ccccc2)c(C)n1C (stereo not given) | 4.76% (inactive)
O=c1[nH]cnc(O)c1C(c1ccc(F)cc1)c1c(O)nc[nH]c1=O | -2.73% (inactive)
CCOc1cc(C(=O)Nc2c(C)ccc3nsnc23)cc(OCC)c1OCC | -3.07% (inactive)
Cc1cccc(N2CCN(Cc3nc(C4CC4)no3)CC2)n1 | 0.08% (inactive)
O=S(=O)(c1cnccc1N1CCN(/N=C/c2ccc(Br)cc2)CC1)N1CCCCC1 | 1.2% (inactive)
COc1ccc(CN2CCCC(C(=O)c3ccc(Cl)cc3)C2)cc1Cn1cncn1 (stereo not given) | 4.9% (inactive)
COc1ccc(/C=N/Nc2ncnc3sc4c(c23)CCCC4)cc1O | 29.7% (active)
O=c1nc(N2CCOCC2)nc2n1CCO2 | 0.45% (inactive)
O=C(C(=O)N1CCc2ccccc2C1)c1c[nH]c2ccccc12 | -0.44% (inactive)
CCOc1ccc2nc(NC(=O)CSc3nc4c(c(=O)n(C)c(=O)n4C)n3CC)sc2c1 | 1.27% (inactive)
CC(=O)NC1=NN(C(C)=O)C(C)(c2ccc(Cl)s2)S1 (stereo not given) | -1.89% (inactive)
O=c1[nH]n(-c2ccc([N+](=O)[O-])cc2)c(=O)c2ccccc12 | 26.6% (active)
Cc1ccc(S(=O)(=O)n2cnc3ccccc32)c(C)c1 | -0.58% (inactive)
CCN1CCN(C(=O)N[C@@H](C(=O)N[C@@H]2C(=O)N3C(C(=O)O)=C(CSc4nnnn4C)CS[C@H]23)c2ccc(O)cc2)C(=O)C1=O | 1.33% (inactive)
Oc1ccc(C2Nc3cccc4cccc(c34)N2)cc1 | 53.6% (active)

SMILES | inhibition
Cc1ccccc1CC1(CO)CCCN(Cc2ccc3c(c2)OCCO3)C1 (stereo not given) | 3.22% (inactive)
CCc1nc2nc(C)c(NS(=O)(=O)c3ccc4c(c3)CCCC4)c(=O)n2[nH]1 | 3.49% (inactive)
Cc1ccc(NC(=O)N2CCC(c3nc4c(nnn4Cc4c(F)cccc4Cl)c(=O)[nH]3)CC2)cc1 | 4.6% (inactive)
C/C=C/C(=O)Nc1ccc(N2CCN(c3ccc(C(F)(F)F)cn3)CC2)nc1 | -7.12% (inactive)
CCC(=O)c1ccc(OCC(=O)Nc2ccc3nc(C)sc3c2)cc1 | -15.4% (inactive)
CCCOc1ccc(CN(CCO)CCO)cc1C(=O)OC | 1.19% (inactive)
COc1ccccc1C1C(C(N)=O)=C(C)Nc2nc(CCCO)nn21 (stereo not given) | -0.55% (inactive)
COc1ccccc1-c1c(C)nn2c(C)c(C(C)=O)cnc12 | -0.93% (inactive)
CCCc1cc(-c2nc(-c3ccc(C)cc3)cs2)ccn1 | -6.39% (inactive)
COc1ccc(CC(=O)NC2CCSc3ccccc32)cc1OC (stereo not given) | 8.44% (inactive)
Oc1ccc(/C=N/Nc2nc(-c3ccccc3F)nc3ccccc23)c(O)c1 | 55% (active)
CCCOc1ccc(CNC(=O)C2CCN(c3nn4c(=O)cc(C)nc4s3)CC2)cc1 | -0.67% (inactive)
O=C(Oc1ccc([N+](=O)[O-])cc1)c1ccc(Cl)c(S(=O)(=O)N2CCCCC2)c1 | -1.4% (inactive)
Cc1ccc(-c2csc(-c3c[nH]c4ccccc34)n2)cc1 | 27.5% (active)
COc1ccc2nc(Nc3nc4cc5c(cc4s3)OCCO5)sc2c1 | 92.8% (active)
Cc1cccc(N(Cc2ccccc2)C(=O)c2cc(S(=O)(=O)N3CCOCC3)ccc2F)c1 | 8.02% (inactive)
C=CCCC(=O)Nc1nc(C)c(-c2csc(Nc3ccc(Cl)cc3)n2)s1 | 28.8% (active)
CC(=O)Nc1nc(C)c(-c2csc(Nc3ccc(S(N)(=O)=O)cc3)n2)s1 | -2.64% (inactive)
C=CCn1cc(-c2cccc(C(F)(F)F)c2)cc(C#N)c1=O | 1.51% (inactive)
Cc1cc(OCC(=O)NCC(O)c2ccccc2)c2c(C)c(C)c(=O)oc2c1 (stereo not given) | 1.37% (inactive)
CC(=O)c1c(C)n(-c2ccc(N(C)C)cc2)c2ccc(OCC(N)=O)cc12 | 26.2% (active)
O=C(CCC1CCCN(Cc2ccc(O)c(Cl)c2)C1)NCc1ccccc1F (stereo not given) | -1.64% (inactive)
COc1ccc(NC(=O)CCNC(=O)Cn2cnc3sc4c(c3c2=O)CCCC4)cc1OC | -4.87% (inactive)
Oc1c(Cl)cc(Cl)c(Cl)c1Cc1c(O)c(Cl)cc(Cl)c1Cl | 27% (active)

SMILES | inhibition
CCN1CCN(C(=O)Cn2nc(C)n3c(cc4c(OC)cccc43)c2=O)CC1 | -4.63% (inactive)
CN(CCc1ccccn1)S(=O)(=O)c1ccc2c3c(cccc13)C(=O)N2 | 7.3% (inactive)
CCOC(=O)c1ccc(Nc2cc3ccccc3c(=O)[nH]2)cc1 | 51.5% (active)
O=C(NCc1cccs1)C1CCN(S(=O)(=O)c2ccc3c(c2)OCCO3)CC1 | 10.8% (inactive)
Cc1nc2ccccc2nc1N/N=C/c1ccc(O)cc1O | 36.9% (active)
CCOC(=O)c1ccc(NC(=O)c2cc(=O)[nH]c3ccccc23)cc1 | -7.83% (inactive)
Cc1ccc(-c2csc(-c3cc(C)on3)n2)cc1 | -0.04% (inactive)
COc1cccc(N2C(=O)CC(N3CCc4ccccc4C3)C2=O)c1 (stereo not given) | 1.67% (inactive)
Cc1cccc(C)c1NC(=S)N1CCCCCC1 | -3.93% (inactive)
COc1ccnc(Oc2ccccc2)c1-c1ncn[nH]1 | 3.26% (inactive)
COc1ccc(NC(=O)CCCNC(=O)Cn2cnc3sc4c(c3c2=O)CCCC4)cc1OC | 3.69% (inactive)
COc1ccccc1-c1sc2ccccc2c1-c1ccc(C(C)=O)cc1 | 33.6% (active)
Cc1cc(OC(=O)c2ccc(OC(C)C)cc2)c([N+](=O)[O-])c(=O)[nH]1 | -4.45% (inactive)
O=S(=O)(NC1CCCC1)c1ccc(-n2cnnn2)cc1 | -6.91% (inactive)
CCC(C)(C)N=C(NC#N)Nc1cccnc1 | -2.16% (inactive)
CC1CCC(CN2CCN=C2N(C)C)CC1 (stereo not given) | 0.76% (inactive)
COc1ccccc1N1CCN(C(=O)CCS(=O)(=O)c2ccc3c(c2)NC(=O)C(C)S3)CC1 (stereo not given) | -1.07% (inactive)
CC(=O)N1CCc2c(sc(NC(=O)CCS(=O)(=O)c3ccccc3)c2C#N)C1 | -1.35% (inactive)
Nc1nonc1-n1nnc(C(=O)N/N=C/c2c[nH]c3ccccc23)c1-c1ccccc1 | 34.1% (active)
COc1cnn(-c2ccc([N+](=O)[O-])cc2)c(=O)c1Cl | -4.7% (inactive)
CCOc1ccc(-c2cn(S(=O)(=O)c3cccc4nsnc34)nc2N)cc1 | 2.2% (inactive)
COc1cc(OC)cc(C(=O)NNC(=O)CCOc2ccccc2OC)c1 | -2.05% (inactive)
CCO[C@H]1OC(C(=O)N2CCN(Cc3ccccc3)CC2)=C[C@@H](c2cn(C(C)=O)c3ccccc23)[C@@H]1CCCO | 10.4% (inactive)
COc1cccc(/C=N/Nc2cc(C)nc(-c3ccccc3O)n2)c1O | 23.9% (inactive)

SMILES | inhibition
CC1CCC(NC(=O)CN(C)S(=O)(=O)c2ccc3c(c2)c(=O)n(C)c(=O)n3C)CC1 (stereo not given) | 0.21% (inactive)
CC(C)(C)C(=O)N(Cc1ccccc1)c1ccccn1 | -3.74% (inactive)
CC(=O)c1ccc(OCC(O)CN2CCN(S(=O)(=O)c3cccc(Br)c3)CC2)cc1 (stereo not given) | 7.43% (inactive)
CCOC(=O)c1c(C)[nH]c(C2=NNC(=NC(C)COC)SC2)c1C (stereo not given) | -7.22% (inactive)
CCOC(=O)c1c(C)oc(C)c(C(=O)OCC)c1=O | 2.67% (inactive)
COc1ccc(CC(NC(C)=O)C(=O)NC2CCN(C(=O)Nc3ccc(C#N)cc3)CC2)cc1OC (stereo not given) | 2.43% (inactive)
Cc1ccc2nc(SCC(=O)N3CCN(c4ccccc4)CC3)nc(=O)n2c1 | 11.8% (inactive)
N=c1n(CCc2ccccc2)c2ccccc2n1Cc1ccccc1F | -11% (inactive)
Cc1ccc(C2Nc3cccc4cccc(c34)N2)cc1 | 1.72% (inactive)
Cc1[nH]c2c(C(=O)N3CCCC(CCC(=O)NCc4ccccc4F)C3)cccc2c1C (stereo not given) | 28.6% (active)
CCOc1[nH]n(-c2ccc(Cl)cc2)c(=O)c1C=Nc1ccc(O)cc1 | 14.7% (inactive)
COc1cccc(C(=O)Nc2nnc(S(=O)(=O)N3CCCCC3)s2)c1 | -0.5% (inactive)
Cc1cc(C)c(C)c(S(=O)(=O)Nc2ccc(O)cc2)c1C | 6% (inactive)
COc1ccc(C(=O)OC(C)C(=O)NC2CCCC2)cc1S(=O)(=O)N1CCOCC1 (stereo not given) | 2.8% (inactive)
COc1ccccc1C(=O)NC(CCSC)C(=O)NNC(=O)c1ccccc1C (stereo not given) | -6.59% (inactive)
Cc1cccc(Nc2nc(-c3ccccc3)cs2)n1 | 9.05% (inactive)
CSc1ncccc1C(=O)N1CCCC(CCC(=O)NCc2ccccc2F)C1 (stereo not given) | -3.09% (inactive)
Cc1ccc(Cn2nnc3c(=O)[nH]c(C4CCN(S(=O)(=O)/C=C/c5ccccc5)CC4)nc32)cc1 | 31.4% (active)
CCNC(=S)N(CCN(CC)CC)Cc1cc2cc3c(cc2[nH]c1=O)OCO3 | -3.38% (inactive)
Nc1nc(CC(=O)CSc2ccc(Cl)cc2)nc(Nc2ccc(F)cc2)n1 | 0.37% (inactive)
O=S(=O)(Nc1ccccc1Cl)c1cccc2nsnc12 | -1.38% (inactive)
COc1ccc(CNC(=O)COc2ccccc2C(=O)c2cnn(-c3ccccc3)c2)cc1OC | -5.4% (inactive)
Cc1ccc(Nc2nc(-c3ccc(O)cc3O)cs2)nc1 | 29% (active)
